Reference: the supplement of paper PMC11417369
The full ranking holds about 25,000 sequences; the median of “ln(normalized median fluorescence intensity)” is about 9.7, and the highest 2% start at about 11. This is one part of a sample in which the highest values are shown more often than they occur.

Each sequence was assayed on PfAP2-HC AP2 domain (GST-tagged) (assay: gcPBM binding intensity (ln(normalized median fluorescence intensity)); higher = stronger DNA binding).
Summary of the method: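 GST-fused DNA-binding domains of P. falciparum, expressed in E. coli, were applied at about 25 μg on average for 1 h to an Agilent 4 × 180k array of primer-extended double-stranded 36-bp intergenic genomic probes and negative controls. Binding intensity is the highest Masliner-normalised natural-log median intensity across replicate spots of either probe orientation, measured with Alexa488 anti-GST antibody and a 488 nm scan.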
In the case of “GTTGTTATATAAAATTGTACATAAAAAACAAAATAT [XGTACX_site5313]”, the “gcPBM binding intensity (ln)” value is reported as 9.66. In the case of “TTCAATTTTTTATGAACACACAAAAAAAAAAAAAAA [CACACA_site2533]”, the “gcPBM binding intensity (ln)” value is reported as 9.23. “TTTTTAAATATAAACAAAAAAAAAAAATATATCAAT [XGTACX_negctrl_site328]” was tested, and the “gcPBM binding intensity (ln)” value was 9.43. “TGTATATTTGTTGTTACACACATATATTTTTTTTTT [CACACA_site128]” was tested, and the “gcPBM binding intensity (ln)” value was 9.86. With “AAAAAAAAAAAAAACACACACACACCCAAATATATA [CACACA_site1169]” the “gcPBM binding intensity (ln)” value was 11.3. “CAGGCACTAATAAACACACACATATAAATATAAATA [CACACA_site6320]” was tested, and the “gcPBM binding intensity (ln)” value was 10.1. For “AAGATAATTACGCACACACACACACGCCCACAACTA [CACACA_site7255]”, the “gcPBM binding intensity (ln)” value was 11.4. With “CACCCATAAATATACACACGCACAACACAAAATAAA [CACACA_site2903]” the “gcPBM binding intensity (ln)” value was 10.7. In the case of “ATAAATACTAGGCACACACACATATAGATTTATATA [CACACA_site7064]”, the “gcPBM binding intensity (ln)” value is reported as 10.8. In the case of “TTTTACTTAAGACACACACACACAAAAAAAAAAAAA [CACACA_site6573]”, the “gcPBM binding intensity (ln)” value is reported as 10.8. With “AGGAAAAAAGAAAAAACACACATAAATATATATATA [CACACA_site3085]” the “gcPBM binding intensity (ln)” value was 9.74. For “TTATAGAGCTTATTCACACATACATATGTATTTATA [CACACA_site5775]”, the “gcPBM binding intensity (ln)” value was 9.87. In the case of “CATACATACAAACACACACACATATATATACATACA [CACACA_site852]”, the “gcPBM binding intensity (ln)” value is reported as 11.4. With “TTTATTTATTAATACACACACACACCCAGACAAAAT [CACACA_site4292]” the “gcPBM binding intensity (ln)” value was 11.3. “AAAAAAAAAAAAAACACACACACACCCACATATACA [CACACA_site2663]” was tested, and the “gcPBM binding intensity (ln)” value was 10.6. “CTTACCAAAAAACACACACACACAAAATATATAAAT [CACACA_site1870]” was tested, and the “gcPBM binding intensity (ln)” value was 11.2. In the case of “TCAATAATAAAAAACACACACAAAAAAAAATAATTA [CACACA_site2798]”, the “gcPBM binding intensity (ln)” value is reported as 10.2. In the case of “TGCAGTCTGGAGAAAAGTACACAGTATCTGGTAGCT [XGTACX_site2013]”, the “gcPBM binding intensity (ln)” value is reported as 9.58. “AAAAAAAAAAGACACACACACATAGACCTCCAATAG [CACACA_site7646]” was tested, and the “gcPBM binding intensity (ln)” value was 10.5. With “AAAGGTAAATGTAAATAAATAAATAATAAATATATA [GTGCAC_negctrl_site681]” the “gcPBM binding intensity (ln)” value was 9.77. With “TATAAAACAAATATATGTACATATCATAGTATAATA [XGTACX_site2965]” the “gcPBM binding intensity (ln)” value was 9.75. With “ATATTTATGTAATGTTTGATTTTTTTTTTATGTGTG [CACACA_negctrl_site1422]” the “gcPBM binding intensity (ln)” value was 9.88. With “TATATACACCCACATACACACAAATAAAAAAACACC [CACACA_site3414]” the “gcPBM binding intensity (ln)” value was 10.5. For “CACAGACACGGACACACACACATATATATATATATA [CACACA_site5248]”, the “gcPBM binding intensity (ln)” value was 10.4. With “AGCAGACACCAACACACACACATATATATATATATA [CACACA_site337]” the “gcPBM binding intensity (ln)” value was 10.5. “TATAAGAGAATATATACACACAAAAATAAATACAGT [CACACA_site5000]” was tested, and the “gcPBM binding intensity (ln)” value was 10.9. “AAAGAAGGGAAACACACACACACACCCACAAAAAAA [CACACA_site3766]” was tested, and the “gcPBM binding intensity (ln)” value was 11.4. For “CACGCGAACATACATACACACACATATATATATATG [CACACA_site7951]”, the “gcPBM binding intensity (ln)” value was 10.1. For “ATATATATATAATGAAGTACGAAAAAATAAGAAATG [XGTACX_site4001]”, the “gcPBM binding intensity (ln)” value was 9.9. For “CACAAGAAAATTCACACACACACATATATATATATA [CACACA_site3880]”, the “gcPBM binding intensity (ln)” value was 10.9. For “TAAACACCCATATAAACACACATATAAACACCCATA [CACACA_site5382]”, the “gcPBM binding intensity (ln)” value was 10.3. For “TACACAAAAATAAACACACACACATATATATATATA [CACACA_site1000]”, the “gcPBM binding intensity (ln)” value was 10.2. “CACGCATACGGACACACACACACACCGATATATATA [CACACA_site4521]” was tested, and the “gcPBM binding intensity (ln)” value was 11. With “TATATATATATGTGTACACATTTGTCAGATTATATA [CACACA_site4813]” the “gcPBM binding intensity (ln)” value was 9.79. For “ATATTATATATATACACACACACATGCATGCACATA [CACACA_site7917]”, the “gcPBM binding intensity (ln)” value was 10.3. In the case of “TTTATATTAATTTGTGTAAATGCATATGATGAGCAT [XGTACX_negctrl_site254]”, the “gcPBM binding intensity (ln)” value is reported as 9.41. With AAAATAATTTTATAGTTGCACTATATCGTATACAAT the “gcPBM binding intensity (ln)” value was 9.71. For “AATATATACATATATACACACACATATATATATATA [CACACA_site8907]”, the “gcPBM binding intensity (ln)” value was 10.2. In the case of “TTAAACAATTTAGACATACACACAAAAATAATATTA [CACACA_site385]”, the “gcPBM binding intensity (ln)” value is reported as 9.87. In the case of “AATATAAAAATGTTTACACACACACGGAAATATATT [CACACA_site7226]”, the “gcPBM binding intensity (ln)” value is reported as 10.3. In the case of “ATCAAAAGAAAACACACACACATACAGATATATATA [CACACA_site5974]”, the “gcPBM binding intensity (ln)” value is reported as 11.2. In the case of “AATAATAAATCAAACTGTACATATATTTTCAATCTA [XGTACX_site3344]”, the “gcPBM binding intensity (ln)” value is reported as 9.61. With “AATATATAGCTAAAAACACACAAATATATACACATA [CACACA_site9203]” the “gcPBM binding intensity (ln)” value was 9.97. With “TTAACAAATAAACACACACACACACCCAAAAAAAAA [CACACA_site8068]” the “gcPBM binding intensity (ln)” value was 11.1. For “GTATCAAAAGAATACACACACACATACAGATATATA [CACACA_site5975]”, the “gcPBM binding intensity (ln)” value was 11.2. For “TAATTATATAAATACACACACATACACCCAAATAAA [CACACA_site5819]”, the “gcPBM binding intensity (ln)” value was 11.1. “CATAAAATATAAAACACACACACATATATATATATA [CACACA_site223]” was tested, and the “gcPBM binding intensity (ln)” value was 10.7. In the case of “ATACAATAATATAAATGTACAAATTATATCTTAATT [XGTACX_site6004]”, the “gcPBM binding intensity (ln)” value is reported as 9.62. With “TATATATATATAATATGTACATATATATATTCTTAA [XGTACX_site6154]” the “gcPBM binding intensity (ln)” value was 9.49. In the case of “AATGATCATATATACACACACACAAAAAAAAAAAAA [CACACA_site4009]”, the “gcPBM binding intensity (ln)” value is reported as 11.2. With “CAAAATTAATAAGTCACACACACATATATAATATAT [CACACA_site798]” the “gcPBM binding intensity (ln)” value was 11. With “ATGCTTTTGTCATGTGCACACACGTATATATTATAT [CACACA_site4163]” the “gcPBM binding intensity (ln)” value was 10.3. In the case of “CATACATACAAACACACACACATATAAATACATACA [CACACA_site4625]”, the “gcPBM binding intensity (ln)” value is reported as 11.2. For “AAAAAAATTTCACATTGTACTTTAATAATATACTAC [XGTACX_site7264]”, the “gcPBM binding intensity (ln)” value was 9.64. “AAAAAAAAAAAAAAAAAAAAACACCCAAAAAAATAT [XGTACX_negctrl_site210]” was tested, and the “gcPBM binding intensity (ln)” value was 10.1. For “TACATACATACATACACACACACATATATATACATA [CACACA_site853]”, the “gcPBM binding intensity (ln)” value was 11. With “TCATTTCACAAACACACACACACAATATATTTCCTT [CACACA_site3905]” the “gcPBM binding intensity (ln)” value was 10.3. With “TAAATTAAAAAAAATACACACACACCGACACATATA [CACACA_site9084]” the “gcPBM binding intensity (ln)” value was 10.6. For “TAAACACCCATATAAACACACATACATACATACATA [CACACA_site5383]”, the “gcPBM binding intensity (ln)” value was 10.4. “ACTTGTAAGAAACACACACACACACCCATATATATA [CACACA_site796]” was tested, and the “gcPBM binding intensity (ln)” value was 11.5.
